Results taken from ChEMBL document CHEMBL1961873, “Compounds: GSK PKIS; Assays: Nanosyn kinase panel” (2012).

Columns and labels:
[1] = molecular target: T1, 3-phosphoinositide-dependent protein kinase 1 (Homo sapiens) (UniProt O15530); conditions: at 0.1 µM;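 further: values are mean inhibition of PDK1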
T1 sequence (whole entry): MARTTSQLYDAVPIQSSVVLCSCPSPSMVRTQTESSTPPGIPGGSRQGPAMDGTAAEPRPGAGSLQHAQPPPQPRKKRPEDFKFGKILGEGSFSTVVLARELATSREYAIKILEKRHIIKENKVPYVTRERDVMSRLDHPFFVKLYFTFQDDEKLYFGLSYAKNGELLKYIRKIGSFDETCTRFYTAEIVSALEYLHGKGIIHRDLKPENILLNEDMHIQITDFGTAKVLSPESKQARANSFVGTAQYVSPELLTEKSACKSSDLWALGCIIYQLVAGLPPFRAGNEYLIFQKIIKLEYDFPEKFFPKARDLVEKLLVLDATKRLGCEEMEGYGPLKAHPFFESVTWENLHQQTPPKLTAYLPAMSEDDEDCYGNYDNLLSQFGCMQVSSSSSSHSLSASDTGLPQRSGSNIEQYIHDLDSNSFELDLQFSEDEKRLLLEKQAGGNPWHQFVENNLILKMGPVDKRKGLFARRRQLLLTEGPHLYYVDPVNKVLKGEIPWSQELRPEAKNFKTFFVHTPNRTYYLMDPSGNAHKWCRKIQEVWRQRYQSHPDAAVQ

[2] = molecular target: cAMP-dependent protein kinase catalytic subunit alpha (Homo sapiens) (UniProt P17612); conditions: at 0.1 µM
[3] = molecular target: cAMP-dependent protein kinase catalytic subunit alpha (Homo sapiens) (UniProt P17612); conditions: at 1 µM
[4] = molecular target: Protein kinase C alpha type (Homo sapiens) (UniProt P17252); conditions: at 0.1 µM
[5] = molecular target: Protein kinase C alpha type (Homo sapiens) (UniProt P17252); conditions: at 1 µM
[6] = molecular target: Protein kinase C beta type (Homo sapiens) (UniProt P05771); conditions: at 0.1 µM
[7] = molecular target: Protein kinase C beta type (Homo sapiens) (UniProt P05771); conditions: at 1 µM
[8] = molecular target: Protein kinase C eta type (Homo sapiens) (UniProt P24723); conditions: at 0.1 µM
[9] = molecular target: Protein kinase C eta type (Homo sapiens) (UniProt P24723); conditions: at 1 µM
[10] = molecular target: Protein kinase C gamma type (Homo sapiens) (UniProt P05129); conditions: at 0.1 µM
[11] = molecular target: Protein kinase C gamma type (Homo sapiens) (UniProt P05129); conditions: at 1 µM
[12] = molecular target: T2, Protein kinase C iota type (Homo sapiens) (UniProt P41743); conditions: at 0.1 µM
T2 sequence (whole entry): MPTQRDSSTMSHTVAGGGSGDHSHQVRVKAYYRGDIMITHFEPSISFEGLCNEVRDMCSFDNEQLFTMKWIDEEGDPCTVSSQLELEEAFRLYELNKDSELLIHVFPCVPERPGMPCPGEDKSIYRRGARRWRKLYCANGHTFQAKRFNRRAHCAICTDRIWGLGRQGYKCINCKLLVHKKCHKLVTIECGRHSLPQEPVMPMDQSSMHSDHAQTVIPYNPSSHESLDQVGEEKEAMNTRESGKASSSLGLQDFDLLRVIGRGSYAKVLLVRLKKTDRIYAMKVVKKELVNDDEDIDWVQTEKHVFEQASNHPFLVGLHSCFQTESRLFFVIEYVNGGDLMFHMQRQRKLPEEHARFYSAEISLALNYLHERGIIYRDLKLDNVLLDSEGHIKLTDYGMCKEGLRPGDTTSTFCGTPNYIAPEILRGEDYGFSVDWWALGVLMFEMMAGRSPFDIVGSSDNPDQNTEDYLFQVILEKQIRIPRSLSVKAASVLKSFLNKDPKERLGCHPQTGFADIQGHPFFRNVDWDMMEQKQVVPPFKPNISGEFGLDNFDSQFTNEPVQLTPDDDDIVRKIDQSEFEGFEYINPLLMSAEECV

[13] = molecular target: T2, Protein kinase C iota type (Homo sapiens); conditions: at 1 µM
[14] = molecular target: Protein kinase C theta type (Homo sapiens) (UniProt Q04759); conditions: at 0.1 µM
[15] = molecular target: Protein kinase C theta type (Homo sapiens) (UniProt Q04759); conditions: at 1 µM
[16] = molecular target: Protein kinase C beta type (Homo sapiens) (UniProt P05771); conditions: at 0.1 µM; remark: listed apart in the source
[17] = molecular target: Protein kinase C beta type (Homo sapiens) (UniProt P05771); conditions: at 1 µM; remark: listed apart in the source
[18] = molecular target: T3, Serine/threonine-protein kinase D1 (Homo sapiens) (UniProt Q15139); conditions: at 0.1 µM
T3 sequence (whole entry): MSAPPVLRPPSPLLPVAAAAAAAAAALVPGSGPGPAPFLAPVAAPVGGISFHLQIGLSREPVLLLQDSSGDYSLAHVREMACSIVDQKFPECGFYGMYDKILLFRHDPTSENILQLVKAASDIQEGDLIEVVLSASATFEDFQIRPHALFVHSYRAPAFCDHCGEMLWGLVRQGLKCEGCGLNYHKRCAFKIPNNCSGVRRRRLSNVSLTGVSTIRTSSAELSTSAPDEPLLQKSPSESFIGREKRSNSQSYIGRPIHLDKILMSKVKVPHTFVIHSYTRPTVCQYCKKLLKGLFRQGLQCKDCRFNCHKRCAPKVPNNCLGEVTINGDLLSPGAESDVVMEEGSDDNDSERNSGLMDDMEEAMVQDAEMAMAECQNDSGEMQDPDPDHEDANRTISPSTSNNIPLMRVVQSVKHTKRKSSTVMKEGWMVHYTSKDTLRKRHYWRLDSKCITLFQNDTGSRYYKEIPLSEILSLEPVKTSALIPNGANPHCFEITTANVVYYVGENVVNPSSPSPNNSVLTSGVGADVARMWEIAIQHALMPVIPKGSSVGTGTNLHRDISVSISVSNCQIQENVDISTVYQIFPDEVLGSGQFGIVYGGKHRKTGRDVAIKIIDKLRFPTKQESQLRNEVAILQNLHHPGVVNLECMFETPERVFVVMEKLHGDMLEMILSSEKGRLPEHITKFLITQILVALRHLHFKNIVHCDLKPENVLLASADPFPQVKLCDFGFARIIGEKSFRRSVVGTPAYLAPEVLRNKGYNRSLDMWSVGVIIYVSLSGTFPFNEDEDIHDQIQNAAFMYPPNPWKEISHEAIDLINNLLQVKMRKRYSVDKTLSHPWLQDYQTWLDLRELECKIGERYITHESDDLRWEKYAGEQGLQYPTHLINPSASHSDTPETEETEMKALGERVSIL

[19] = molecular target: T3, Serine/threonine-protein kinase D1 (Homo sapiens); conditions: at 1 µM
[20] = molecular target: T4, Serine/threonine-protein kinase D2 (Homo sapiens) (UniProt Q9BZL6); conditions: at 0.1 µM;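 further: reported percent inhibition values are means, part of the GSK PKIS kinase panel screen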
T4 sequence (whole entry): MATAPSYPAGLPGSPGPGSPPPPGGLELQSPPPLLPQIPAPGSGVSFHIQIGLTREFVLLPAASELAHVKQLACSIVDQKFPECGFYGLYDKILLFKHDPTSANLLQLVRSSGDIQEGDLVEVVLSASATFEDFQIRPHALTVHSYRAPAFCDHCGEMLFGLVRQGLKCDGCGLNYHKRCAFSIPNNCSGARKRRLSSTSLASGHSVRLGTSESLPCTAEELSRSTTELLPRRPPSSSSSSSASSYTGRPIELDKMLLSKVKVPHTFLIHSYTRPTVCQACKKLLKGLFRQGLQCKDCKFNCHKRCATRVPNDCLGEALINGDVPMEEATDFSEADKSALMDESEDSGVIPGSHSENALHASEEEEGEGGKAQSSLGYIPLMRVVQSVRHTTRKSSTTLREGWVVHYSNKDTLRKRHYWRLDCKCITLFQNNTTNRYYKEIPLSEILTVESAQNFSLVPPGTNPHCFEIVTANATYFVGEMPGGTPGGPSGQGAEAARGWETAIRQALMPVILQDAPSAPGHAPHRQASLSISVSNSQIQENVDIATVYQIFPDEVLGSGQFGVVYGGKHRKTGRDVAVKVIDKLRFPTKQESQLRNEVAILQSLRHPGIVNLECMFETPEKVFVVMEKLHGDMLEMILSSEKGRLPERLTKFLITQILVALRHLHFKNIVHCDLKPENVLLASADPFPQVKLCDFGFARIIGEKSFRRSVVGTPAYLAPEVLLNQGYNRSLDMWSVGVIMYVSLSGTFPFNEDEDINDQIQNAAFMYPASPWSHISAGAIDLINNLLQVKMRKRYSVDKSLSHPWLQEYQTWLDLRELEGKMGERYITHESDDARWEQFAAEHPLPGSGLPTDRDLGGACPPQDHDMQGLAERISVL

Chain of Protein kinase C theta type (Homo sapiens) (Q04759 whole entry, looked up): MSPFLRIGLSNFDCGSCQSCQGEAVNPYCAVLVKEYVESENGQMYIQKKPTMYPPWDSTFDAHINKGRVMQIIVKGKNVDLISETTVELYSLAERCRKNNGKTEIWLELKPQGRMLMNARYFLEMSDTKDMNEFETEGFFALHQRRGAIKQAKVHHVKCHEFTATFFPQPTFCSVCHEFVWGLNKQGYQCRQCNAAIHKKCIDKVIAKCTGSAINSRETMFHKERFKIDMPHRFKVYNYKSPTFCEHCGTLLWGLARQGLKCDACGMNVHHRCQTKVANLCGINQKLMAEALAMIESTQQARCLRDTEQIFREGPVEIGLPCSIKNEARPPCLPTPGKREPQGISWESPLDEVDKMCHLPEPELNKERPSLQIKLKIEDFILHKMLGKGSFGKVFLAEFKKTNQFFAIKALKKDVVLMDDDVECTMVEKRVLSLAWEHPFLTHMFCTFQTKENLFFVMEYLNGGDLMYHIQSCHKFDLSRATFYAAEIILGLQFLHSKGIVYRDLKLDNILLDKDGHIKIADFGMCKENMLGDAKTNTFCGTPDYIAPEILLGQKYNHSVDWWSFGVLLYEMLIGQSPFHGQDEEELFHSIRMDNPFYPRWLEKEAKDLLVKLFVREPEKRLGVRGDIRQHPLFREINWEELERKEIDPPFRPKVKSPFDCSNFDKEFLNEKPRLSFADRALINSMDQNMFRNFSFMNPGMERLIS
Chain of Protein kinase C eta type (Homo sapiens) (P24723 whole entry): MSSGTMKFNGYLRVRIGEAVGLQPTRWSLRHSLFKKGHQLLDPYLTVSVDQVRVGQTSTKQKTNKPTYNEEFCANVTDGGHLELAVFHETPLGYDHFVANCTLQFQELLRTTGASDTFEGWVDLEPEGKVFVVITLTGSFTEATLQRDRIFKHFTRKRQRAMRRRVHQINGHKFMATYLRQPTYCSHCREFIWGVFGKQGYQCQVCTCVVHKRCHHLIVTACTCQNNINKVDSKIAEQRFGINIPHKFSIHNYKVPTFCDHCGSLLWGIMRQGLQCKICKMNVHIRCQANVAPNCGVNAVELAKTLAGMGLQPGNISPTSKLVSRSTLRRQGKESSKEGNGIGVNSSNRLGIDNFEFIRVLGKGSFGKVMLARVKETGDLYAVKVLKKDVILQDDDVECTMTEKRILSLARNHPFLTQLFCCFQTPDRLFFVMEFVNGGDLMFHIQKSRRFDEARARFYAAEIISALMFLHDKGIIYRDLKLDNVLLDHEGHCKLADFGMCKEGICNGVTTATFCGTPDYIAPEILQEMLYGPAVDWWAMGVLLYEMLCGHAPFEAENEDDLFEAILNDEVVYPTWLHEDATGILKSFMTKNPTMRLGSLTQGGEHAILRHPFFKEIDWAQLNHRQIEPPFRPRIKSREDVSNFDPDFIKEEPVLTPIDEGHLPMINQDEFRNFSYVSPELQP
Chain of Protein kinase C beta type (Homo sapiens) (P05771 2-671 limits assumed): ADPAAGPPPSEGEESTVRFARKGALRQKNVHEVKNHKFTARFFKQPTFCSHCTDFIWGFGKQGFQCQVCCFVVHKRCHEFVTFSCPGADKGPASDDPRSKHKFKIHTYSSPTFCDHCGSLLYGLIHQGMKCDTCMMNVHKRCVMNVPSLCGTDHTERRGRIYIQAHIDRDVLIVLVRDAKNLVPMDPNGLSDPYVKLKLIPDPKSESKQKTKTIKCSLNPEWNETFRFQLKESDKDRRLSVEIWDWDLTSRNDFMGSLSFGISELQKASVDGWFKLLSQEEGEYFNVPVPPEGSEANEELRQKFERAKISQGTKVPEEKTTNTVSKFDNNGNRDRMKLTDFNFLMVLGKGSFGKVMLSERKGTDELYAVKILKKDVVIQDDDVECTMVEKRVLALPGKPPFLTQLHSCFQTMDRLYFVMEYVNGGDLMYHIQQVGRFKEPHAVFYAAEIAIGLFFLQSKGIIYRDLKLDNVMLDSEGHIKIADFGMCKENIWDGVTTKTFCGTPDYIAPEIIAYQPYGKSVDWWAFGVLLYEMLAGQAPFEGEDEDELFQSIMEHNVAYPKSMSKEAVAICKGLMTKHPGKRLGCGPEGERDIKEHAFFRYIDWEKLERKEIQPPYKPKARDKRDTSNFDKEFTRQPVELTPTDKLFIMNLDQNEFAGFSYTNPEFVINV

SMILES	inhibition [1]	inhibition [2]	inhibition [3]	inhibition [4]	inhibition [5]	inhibition [6]	inhibition [7]	inhibition [8]	inhibition [9]	inhibition [10]	inhibition [11]	inhibition [12]	inhibition [13]	inhibition [14]	inhibition [15]	inhibition [16]	inhibition [17]	inhibition [18]	inhibition [19]	inhibition [20]
O=C1NC(=O)C(N2CCc3ccccc32)=C1c1ccc(Cl)cc1	1.64%	1.84%	1.95%	0.86%	1.6%	-0.46%	0.52%	0.02%	3.59%	5.52%	2.33%	1.4%	3.19%	2.06%	1.93%	1.71%	1.65%	3.74%	5.59%	4.57%
COc1cc2ncn(-c3cc(O[C@H](C)c4ccccc4Cl)c(C(N)=O)s3)c2cc1OC	2.16%	2.29%	1.54%	-0.04%	0.09%	3.14%	5.95%	4.41%	4.05%	3.01%	4.01%	2.97%	0.22%	3.41%	4.9%	2.75%	3.52%	1.04%	3.84%	2.69%
O=C1NC(=O)C(c2cccc(Cl)c2)=C1Nc1ccc(O)c(Cl)c1	0.43%	1.25%	1.73%	3.2%	6.33%	0.44%	4.94%	1.88%	2.97%	-4.59%	0.01%	-1.41%	0.5%	0%	4.79%	0.56%	8.45%	0.15%	1.38%	0.62%
CCCN1CCC(Oc2cc(Nc3nc(Nc4cccc(F)c4C(N)=O)c4cc[nH]c4n3)c(OC)cc2Cl)CC1	1.74%	9.14%	9.18%	0.7%	11.2%	0.29%	1.21%	2.42%	1.59%	2.93%	14.8%	1.04%	1.06%	1.35%	7.05%	1.2%	4.52%	0.11%	7.94%	-0.33%
NC(=O)c1cccc(Nc2nccc(Nc3cccc4[nH]ncc34)n2)c1	-1.42%	7.26%	10.7%	-0.39%	14.6%	0.67%	2.07%	-3%	5.2%	0.25%	9.98%	-0.89%	-1.43%	0.02%	6.28%	-1.01%	7.52%	-1.68%	6.22%	-1.94%
O=C1NC(=O)C(c2ccccc2Cl)=C1Nc1cccc(O)c1	0.81%	1.52%	2.92%	0.83%	3.41%	0.31%	5.5%	2.05%	5.24%	-3.81%	1.06%	1.73%	3.13%	1.38%	3.85%	2.15%	14.5%	2.34%	4.55%	1.91%
COc1cc(C=NNc2ncnc3c2cnn3-c2ccccc2)ccc1O	3.92%	1.37%	1.88%	0.49%	3.62%	1.19%	4.02%	3.68%	0.52%	1.8%	12.4%	1.32%	5.26%	0.44%	0.62%	1.72%	5.98%	1.65%	3.18%	1.16%
CCn1c(-c2nonc2N)nc2cncc(C(=O)N3CCNCC3)c21	2.8%	4.17%	8.74%	0.92%	1.73%	2.12%	4.3%	6.14%	4.16%	1.3%	0.03%	1.74%	0.89%	3.06%	3.7%	1.85%	3.67%	5.23%	6.72%	5.57%
CC1=C(C(=O)Nc2ccc3[nH]ncc3c2)C(c2ccc3ccccc3c2)CC(=O)N1 (stereo not given)	2.2%	7.18%	45.9%	1.26%	1.61%	1.81%	0.44%	4.97%	14.1%	0.67%	2.79%	1.06%	0.77%	1.49%	3%	0.83%	1.67%	2.78%	9.17%	2.02%
CNC(=O)c1cncc(/C=C/c2c(Cl)cccc2Cl)c1	0.01%	-1.08%	-1.47%	-3.64%	-2.28%	0.07%	0.23%	3.81%	5.49%	0.61%	1.44%	0.96%	0.96%	1.94%	1.94%	0.86%	1.27%	2.34%	5%	1.54%
O=C(Nc1n[nH]c2nc(-c3ccco3)c(Br)cc12)C1CC1	2%	1.31%	2.05%	0.29%	0.28%	1.29%	-0.77%	3.62%	2.72%	0.45%	3.32%	0.86%	2.37%	1.29%	0.79%	0.69%	1.19%	2.8%	5.78%	3%
CCn1c(-c2nonc2N)nc2c(N3CCCC3)nccc21	-1.76%	-0.34%	1.34%	-0.23%	0.84%	0.38%	13.4%	1.82%	11.2%	-1.48%	2.66%	0.51%	-0.25%	-0.32%	0.44%	-1.87%	2.46%	-0.28%	-0.14%	-1.19%
CC1=C(C(=O)Nc2ccc3[nH]ncc3c2)C(c2ccc(F)cc2)NC(=O)N1 (stereo not given)	0.63%	3.81%	30.4%	0.69%	0.39%	-0.65%	1.36%	3.55%	10.8%	0.38%	2.9%	1.83%	1.22%	1.63%	3.15%	1.62%	1.76%	3.15%	8.16%	3.76%
Cn1cc(C=C2C(=O)Nc3cccnc32)c2ccccc21	0.63%	0.99%	1.46%	1%	1.29%	-0.06%	-1.44%	2.86%	-0.57%	-1.77%	-0.93%	0.27%	1.58%	-0.39%	0.22%	0.8%	0.8%	2.63%	10.6%	3.33%
COc1cc2ncn(-c3cc(O[C@@H](C)c4ccccc4Cl)c(C(N)=O)s3)c2cc1OC	0.82%	4.37%	4.38%	1.75%	3.87%	3.42%	4.55%	5.28%	3.1%	3.01%	1.93%	3.86%	4.88%	2.16%	3.24%	1.99%	5.36%	5.25%	6.69%	4.18%
COc1ccc(COc2ccc(Cc3cnc(N)nc3N)cc2OC)cc1	1.69%	4.69%	1.52%	1.05%	1.13%	3.26%	2.56%	1.31%	-0.03%	2.11%	0.23%	0.94%	2.56%	0.95%	-0.58%	2%	1.96%	0.61%	2.03%	-0.07%
